PK Bst = pyruvate kinase (B. stearothermophilus) modulation. actives 1.2% (n = 51,000). purified pyruvate kinase, luminescence ATP production; ribose 5-phosphate activator present at AC10. Potency, µM; in the data active = potency below about 11 µM; inconclusive = mostly about 12 µM to 25 µM;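 the screen sought inhibitors and activators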;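 also: scaled between full activation by ribose 5 phosphate and full inhibition by luteolin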
Luciferase inh = inhibitors of firefly luciferase; P08659; purified firefly luciferase, luminescence, 8 min; Potency, µM (doses to about 57.1 µM), without a hit: top-dose activity change, negative = inhibition, hits mostly inhibitors; actives 2.2% (n = 72,000); AID 411; active = well fitted inhibition curve with a large enough effect; inconclusive = small, poorly fitted or top-dose-only effect; also: nearly all actives have a fitted effect of over 40% in size
Target sequence (P08659 whole entry, looked up): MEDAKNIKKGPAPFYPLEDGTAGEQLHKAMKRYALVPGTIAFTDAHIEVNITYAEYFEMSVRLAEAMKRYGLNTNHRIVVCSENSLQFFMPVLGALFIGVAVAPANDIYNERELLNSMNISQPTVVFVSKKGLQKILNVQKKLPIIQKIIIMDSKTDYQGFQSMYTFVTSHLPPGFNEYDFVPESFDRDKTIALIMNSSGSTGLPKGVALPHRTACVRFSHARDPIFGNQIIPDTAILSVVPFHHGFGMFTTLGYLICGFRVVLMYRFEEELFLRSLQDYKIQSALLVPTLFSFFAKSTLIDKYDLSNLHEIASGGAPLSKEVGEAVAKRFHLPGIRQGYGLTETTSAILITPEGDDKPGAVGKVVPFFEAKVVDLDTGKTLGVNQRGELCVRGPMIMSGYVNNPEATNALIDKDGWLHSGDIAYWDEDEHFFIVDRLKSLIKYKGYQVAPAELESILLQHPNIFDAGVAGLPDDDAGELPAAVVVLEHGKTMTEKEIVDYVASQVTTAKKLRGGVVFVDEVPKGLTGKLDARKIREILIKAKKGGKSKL
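Titration-based qHTS; buffer 50 mM imidazole pH 7.2, 50 mM KCl, 7 mM MgCl2, 10 uM ATP, 0.01% Tween 20, 0.05% BSA; luciferase/luciferin detector mix added after compound; 8 min, ambient; luminescence.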
* marks the source's active call; other numbers are inactive results; i = inactive; u = inconclusive; x = not tested or not shown; [ ] = another dose, or the depositor's remark. Rows were chosen to be rich in hits. Some 2.5% of all compounds tested hit in one or more screens of this group. Unless noted, % is scaled to controls: 0 for no effect and ±100 for the full control effect; potency is read from the fitted curve at half-maximal effect.

SMILES	PK Bst	Luciferase inh
Brc1ccccc1-c1nnc(-c2cccnc2)o1	>57	u
O=c1oc2ccc(Br)cc2cc1-c1nc2ccccc2o1	>57	-2.0%
Cc1ncoc1C(=O)Nc1nccs1	>57	-0.8%
Clc1ccc(-n2ncc3c(NCCCn4ccnc4)ncnc32)cc1	u	-7.4%[25.5 µM]
COc1ccc(-c2ncc3ccccn23)cc1	x	15.8µM*
Oc1[nH]c2ccccc2c1C=NCC1CCCO1 (stereo not given)	>57	-0.2%
C=CCNc1oc(-c2ccc(OCC)cc2)nc1C#N	5.34*	-2.2%
Cc1ccc(-c2nc3cc(NC(=O)C(C)C)ccc3o2)cc1C	1.74*	2µM*
CN(C)c1ccc(-c2cncnc2NCc2ccccc2)cc1	x	-0.9%[2.29 µM]
COc1ccc2c(c1)c1c(C)c3cnccc3c(C)c1n2CCCN	x	-0.8%[11.4 µM]
CCNc1ncc2nc(-c3cccs3)c(=O)n(CCC#N)c2n1	x	-0.3%[11.4 µM]
O=C1c2ccccc2[C@@H]([C@@H]2c3ccccc3C(=O)c3cc(Br)ccc32)c2ccc(Br)cc21	x	0.9%[11.4 µM]
COc1ccc(-c2nc3cnc(Oc4cccc(Cl)c4)nc3n(C3CC3)c2=O)cc1	x	1.1%[11.4 µM]
C[C@H](OP(=O)(O)O)[C@H](N)C(=O)O	x	3.0%[11.4 µM]
COCc1cc(C)nc2sc(C(=O)Nc3nccs3)c(N)c12	x	-13.0%
CCOc1cc(-c2nc(-c3ccc(OC)cc3)no2)cc(OCC)c1OCC	x	0.8%
Nc1ncnc2nc[nH]c12.Nc1ncnc2nc[nH]c12.[Cl][Pt]([Cl])([Cl])[Cl]	x	-4.4%[11.4 µM]
CCN1CCC[C@@H]1CNC(=O)c1c(OC)ccc(I)c1O	x	0.3%
COCCCn1cnc2oc3nc4ccccc4nc3c2c1=O	x	25.1µM*
Cc1ccc(Nc2nc(N3CCOCC3)nc(N3CCOCC3)n2)cc1	x	1.0%
O=C(COc1ccc2c(c1)OCO2)NC12CC3CC(CC(C3)C1)C2	>57	-2.2%
CCOc1ccc(N2Cc3ncccc3C2=O)cc1	10.7*	-28.9%
CCOc1ccc2nc(N3CCOCC3)nc(C)c2c1	i	15.8µM*
Cc1cc(-c2nnco2)c(C)n1-c1ccccc1	x	12.6µM*
Nc1ccccc1S[C@@H](C[N+](=O)[O-])c1ccc2c(c1)OCO2	x	-8.0%[11.4 µM]
SMILES	PK Bst	Luciferase inh
CCCCCCCCCCCCCCCCCCNC(=O)OC[C@@H](COP(=O)([O-])OCC[n+]1ccsc1)OC	x	1.1%
Cc1ccc(C)c(SCC(=O)Nc2nnc(-c3ccccc3)o2)c1	3.14*	-3.4%
Cc1ccc([C@@H](O)c2cnc(C)n2Cc2ccccc2)cc1	x	0.3%[11.4 µM]
COc1cccc(-c2nc(-c3ccccc3)no2)c1	8.99*	10µM*
COc1cc(C(=O)Nc2cccc(-c3nc4cc(C)ccc4o3)c2C)cc(OC)c1OC	x	-27.6%
Cc1cnc(C(=O)Nc2cccc3cccnc23)cn1	>57	0.0%
N#CC(CC(=O)O)=C(c1ccccc1)c1ccccc1	x	4.5%[11.4 µM]
O=C(c1ccc(-c2cccc(C(F)(F)F)c2)o1)N1CCOCC1	>57	-2.9%
O=C(NC1=NCCS1)Nc1ccccc1	i	15.8µM*
COc1cc(-c2nnc(-c3cccs3)o2)cc(OC)c1OC	>57	-2.9%
O=S(=O)(c1ccccc1)c1nc(-c2ccco2)oc1N1CCCCCC1	>57	-1.2%
O=C(Nc1ccc2c(c1)OCO2)c1noc2c1CCCCC2	u	7.94µM*
Cc1cn2nc(N)c3ccccc3c2n1	8.84*	-2.8%
O=C(Nc1ccc(Nc2ccc3c(c2)C(=O)c2ccccc2C3=O)c2c1C(=O)c1ccccc1C2=O)c1ccccc1	x	-1.5%[11.4 µM]
CCCCC[C@@H](O)[C@@H]1C(=O)O[C@@H](C)[C@@H](O)\C=C/C=C\C=C/C=C\C=C(\C)[C@H](O)C[C@H](O)C[C@H](O)C[C@H](O)C[C@H](O)C[C@H](O)C[C@@H]1O	x	2.4%[11.4 µM]
OC[C@@H]1O[C@@H](n2cnc3c(NC4CCCCC4)ncnc32)[C@@H](O)[C@H]1O	x	-12.8%
COc1ccc2nc(SCC(N)=O)[nH]c2c1	>57	0.4%
CC(=O)NC1=C(OS(=O)(=O)c2ccc(C)cc2)CN(C)C1=O	x	5.1%[11.4 µM]
O=[N+]([O-])c1cccc(/C=N\Nc2ccc3ccccc3n2)c1O	x	3.16µM*
CCC(=O)Oc1ccc(-c2nc(-c3cccnc3)no2)cc1	u	12.6µM*
O=C(/C=C\Nc1ccc2c(c1)OCO2)c1ccccn1	x	0.631µM*
C[C@H](N)C(=O)OC(C)(C)Cc1ccc(Cl)cc1	x	-0.4%
COc1ccc(OC)c(N=c2oc3cc(O)ccc3cc2C(N)=O)c1	>57	12.6µM*
Cc1ccn2cc(C(=O)Nc3ccc4c(c3)OCCO4)nc2c1	7*	6.31µM*
COc1ccc(COC(=O)N/N=C2/C[C@@H](O)[C@@H](O)[C@@H]3[C@H]4C(=O)N(c5ccc(F)cc5F)C(=O)[C@@H]4CC[C@@H]23)cc1	x	-1.5%[11.4 µM]
SMILES	PK Bst	Luciferase inh
Nc1cccc2cc(S(=O)(=O)Nc3ccc(C(=O)O)cc3)ccc12	x	3.6%[11.4 µM]
S=C(c1ccc(-c2ccccc2Cl)o1)N1CCOCC1	x	15.8µM*
Cc1ccc(NC(=O)N2CCC(C(=O)NCc3ccccc3)CC2)cc1	>57	-0.3%
Cc1nc2ccccc2c2nc3ccccc3n12	x	-1.0%
Oc1cc(O)c2c(c1)O[C@@H](c1ccc(O)c(O)c1)[C@H](O[C@@]1(c3cc(O)c(O)c(O)c3)Oc3cc(O)cc(O)c3[C@H](O)[C@@H]1O)C2	x	-3.5%[11.4 µM]
COc1cc(-c2cc(C(=O)N3CCN(c4ccccn4)CC3)c3ccccc3n2)cc(OC)c1OC	>57	-0.1%
O=S(=O)(O)c1cc(O)c2c(O)c(N=Nc3cccc4ccccc34)c(S(=O)(=O)O)cc2c1	x	-25.0%[11.4 µM]
O=C(Nc1ccccc1O)c1ccc(Cl)cc1	x	15.8µM*
O=C(Nc1ccc2c(c1)OCCO2)c1cccnc1	>57	-20.1%
C(=N\n1cnnc1)/c1ccc2c(c1)OCO2	x	2.1%
CCc1cccc(CC)c1N(COC)C(=O)Cn1nnc2ccccc21	6.7*	-0.7%[25.5 µM]
Cc1ccc(-c2nc3cc(NC(=O)C(C)C)ccc3o2)cc1	x	5.01µM*
CCCn1c(NC(=O)c2ccc(C)cc2)nc2ccccc21	>57	-1.0%
O=c1/c(=C\c2ccc3c(c2)OCO3)sc2n1CCCN=2	u	12.6µM*
Cc1ccc(S(=O)(=O)N[C@@H]2COC(=O)C/C=C\[C@H](C)COC(=O)N[C@@H](C)C(=O)C/C=C\[C@H]2C)cc1	x	2.1%[11.4 µM]
Cc1ccccc1Nc1nc(N)nc(COC(=O)c2cccn2C)n1	>57	-11.8%
CCOC(=O)c1ccc2c(c1)nc(COc1ccccc1C#N)n2CC	>57	-1.5%
CCOc1ccccc1NC=C1C(=O)OC(C)(C)OC1=O	>57	-2.9%
Cc1ccsc1C(=O)OCc1csc(-c2ccccc2)n1	7.12*	7.94µM*
O=C(O)c1cccc(SSc2cccc(C(=O)O)c2)c1	x	2.2%[11.4 µM]
COc1cccc(N2CC(O)=C(c3nc4ccccc4c(=O)[nH]3)C2=N)c1	2.88*	-6.0%
S[C@@H]1CCCN(Cc2ccccc2)C1	x	0.3%[11.4 µM]
COc1ccc(-c2cc(C(=O)N3CCOCC3)no2)cc1OC	>57	-7.5%
CN[C@@H](CC(C)C)C(=O)N[C@@H]1C(=O)N[C@H](CC(N)=O)C(=O)N[C@H]2C(=O)N[C@H]3C(=O)N[C@H](C(=O)N[C@H](C(=O)O)c4cc(O)cc(O)c4-c4cc3ccc4O)[C@H](O)c3ccc(c(Cl)c3)Oc3cc2cc(c3O[C@@H]2O[C@@H](CO)[C@@H](O)[C@@H](O)[C@H]2O[C@H]2C[C@](C)(N)[C@H](O)[C@H](C)O2)Oc2ccc(cc2Cl)[C@@H]1O	x	0.7%
COc1ccccc1Nc1nc(-c2cccs2)cs1	x	12.6µM*
Nc1ccc(C(=O)C[C@H](N)C(=O)O)cc1O	x	2.1%[11.4 µM]
O=C(Cn1cnc2ccccc2c1=O)c1ccc2c(c1)OCCO2	x	12.6µM*
NCC(=O)N[C@H](CO)C(=O)O	x	-2.6%[11.4 µM]
